# Test results: ChEMBL document CHEMBL3433997, “St. Jude Leishmania screening dataset” (2016)
# Several values for one entry are separate records, joined by “and”; a condition that tells them apart may be missing. Equal values may be shown once.
# Key:
# Assay type in all cases: functional
# [1] = target: Solute carrier family 2, facilitated glucose transporter member 1 (Homo sapiens) (UniProt P11166); assay: ST_JUDE_LEISH: Cytotoxicity at 2uM final concentration against transgenic Leishmania Mexicana promastigotes LmGLUT1 that are glucose transport deficient and complemented with the human glucose transporter GLUT1. Activity is measured by DNA content using SYBR green in vitro
# Chain of Solute carrier family 2, facilitated glucose transporter member 1 (Homo sapiens) (P11166 whole entry): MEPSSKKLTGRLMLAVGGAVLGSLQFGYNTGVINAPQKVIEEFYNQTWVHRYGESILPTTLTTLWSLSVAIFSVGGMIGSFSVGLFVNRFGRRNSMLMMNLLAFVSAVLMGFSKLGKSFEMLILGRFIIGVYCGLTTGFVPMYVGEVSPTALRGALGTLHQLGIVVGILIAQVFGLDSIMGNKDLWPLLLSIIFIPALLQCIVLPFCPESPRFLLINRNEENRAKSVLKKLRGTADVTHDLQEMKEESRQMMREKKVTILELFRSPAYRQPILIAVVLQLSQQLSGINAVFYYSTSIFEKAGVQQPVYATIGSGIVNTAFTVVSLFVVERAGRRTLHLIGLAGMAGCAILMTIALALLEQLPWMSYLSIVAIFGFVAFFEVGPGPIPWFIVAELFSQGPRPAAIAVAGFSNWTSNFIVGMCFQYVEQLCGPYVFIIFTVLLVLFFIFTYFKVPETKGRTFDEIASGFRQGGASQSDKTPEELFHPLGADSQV
# [2] = target: Hexose transporter 1 (Plasmodium falciparum) (UniProt O97467); assay: ST_JUDE_LEISH: Cytotoxicity at 2uM final concentration against transgenic Leishmania Mexicana promastigotes LmPfHT that are glucose transport deficient and complemented with the Plasmodium falciparum hexose transporter. Activity is measured by DNA content using SYBR green in vitro
# [3] = target: Glucose transporter (Leishmania mexicana) (UniProt O61059); assay: ST_JUDE_LEISH: Cytotoxicity at 2uM final concentration against transgenic Leishmania Mexicana promastigotes LmGT2 that are glucose transport deficient and complemented with the L. Mexicana glucose transporter 2. Activity is measured by DNA content using SYBR green in vitro
SMILES,inhibition [1],inhibition [2],inhibition [3]
CCC(C)(C)NC(C)C(O)c1ccc(C(F)(F)F)cc1 (stereo unspecified),-0.19%,0.51%,-0.15%
CCOC(=O)c1c(C)n(C2CCCCC2)c2cc(Br)c(O)cc12,-0.53%,-0.38%,-0.74%
Cc1[nH]c2cc(F)ccc2c1C1=CCN(CCCCC2(C)C(=O)Nc3ccccc32)CC1 (stereo unspecified),2.11%,1.23%,0.15%
CCC1=C[C@@H]2CN(C1)Cc1c([nH]c3ccccc13)[C@@](C(=O)OC)(c1cc3c(cc1OC)N(C)[C@H]1[C@@](O)(C(=O)OC)[C@H](O)[C@]4(CC)C=CCN5CC[C@]31[C@@H]54)C2,2.2%,4.15%,2.69%
C=C[C@H]1CN2CC[C@H]1C[C@H]2[C@H](O)c1cc(/C=C/c2ccc(F)cc2)nc2ccc(OC)cc12,2.95%,0.72%,2.4%
NCC(=O)c1cc2c(cc1N)OCCO2,8.91%,9.43%,3.9%
CCOc1ccc2nccc([C@@H](O)[C@@H]3C[C@@H]4CCN3C[C@@H]4CC)c2c1,1.23% and 2.9%,1.71% and 3.63%,3.59% and -0.94%
O=C(NCC(=O)N1CCC[C@H]1C(=O)O)[C@@H](Cc1ccccc1)NC(=O)[C@@H]1CCCN1C(=O)CCCc1ccc(O)cc1,–,-1.36%,-1.68%
c1ccc(C(OCCC2CCN(Cc3cccnc3)CC2)c2ccccc2)cc1,0.62%,0.06%,0.26%
CN(c1cc(NC(=O)c2cccs2)ccn1)C1CCN(Cc2cccc(C#N)c2)CC1,8.2%,9.92%,8.95%
Cc1c(C)c2c(c(C)c1O)CC[C@@](C)(C(=O)N1CCC(CN3CCC(c4c[nH]c5ccccc45)CC3)CC1)O2,-0.93%,-1.76%,-3.6%
CO/C(=C\C=C\c1cc2cc(Cl)c(Cl)cc2[nH]1)C(=O)N[C@H]1CN2CCC1CC2,0.86%,-0.23%,-0.34%
CC(Cc1ccc(SC(C)(C)C)cc1)NCC(O)c1cccc(Cl)c1 (stereo unspecified),-1.59%,-2.57%,-0.72%
CC(Cc1ccc(OCCCCOc2ccccc2)cc1)NCCCN1CCOCC1 (stereo unspecified),-1.24%,2.33%,-0.25%
